Measurements published in PubChem BioAssay.
Calls of active or inactive are those of the source. Unless noted, no rule for the calls is given here.

How the values were obtained:
[1] = compounds binding Alexa647 anti-His antibody – biochemical, small-molecule microarray, 635 nm fluorescence, artefact control for SMM control protein annotation, primary screen (AID 1128); settings: higher = more signal;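 also: score merges feature fluorescence with signal-to-noise for each printed compound spot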
[2] = tested on: Human papillomavirus type 1a E7 protein (residues 1-88); experiment: HPV1a E7 small-molecule binders, primary screen, biochemical, small-molecule microarray, residues 1-88, 635 nm (AID 1129); settings: small-molecule microarray binding, fluorescence 635 nm; higher = more signal
[3] = target: Focal adhesion kinase 1 (Homo sapiens) (UniProt Q05397); experiment: PTK2 protein binding on printed compound slides – biochemical, small-molecule microarray, 635/667 nm fluorescence, BSA, DTT, primary screen (AID 1130); settings: 635 nm fluorescence, higher = more signal;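 also: composite of spot emission at 667 nm and signal to noise over triplicate slides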
Chain of Focal adhesion kinase 1 (Homo sapiens) (Q05397 whole entry, looked up): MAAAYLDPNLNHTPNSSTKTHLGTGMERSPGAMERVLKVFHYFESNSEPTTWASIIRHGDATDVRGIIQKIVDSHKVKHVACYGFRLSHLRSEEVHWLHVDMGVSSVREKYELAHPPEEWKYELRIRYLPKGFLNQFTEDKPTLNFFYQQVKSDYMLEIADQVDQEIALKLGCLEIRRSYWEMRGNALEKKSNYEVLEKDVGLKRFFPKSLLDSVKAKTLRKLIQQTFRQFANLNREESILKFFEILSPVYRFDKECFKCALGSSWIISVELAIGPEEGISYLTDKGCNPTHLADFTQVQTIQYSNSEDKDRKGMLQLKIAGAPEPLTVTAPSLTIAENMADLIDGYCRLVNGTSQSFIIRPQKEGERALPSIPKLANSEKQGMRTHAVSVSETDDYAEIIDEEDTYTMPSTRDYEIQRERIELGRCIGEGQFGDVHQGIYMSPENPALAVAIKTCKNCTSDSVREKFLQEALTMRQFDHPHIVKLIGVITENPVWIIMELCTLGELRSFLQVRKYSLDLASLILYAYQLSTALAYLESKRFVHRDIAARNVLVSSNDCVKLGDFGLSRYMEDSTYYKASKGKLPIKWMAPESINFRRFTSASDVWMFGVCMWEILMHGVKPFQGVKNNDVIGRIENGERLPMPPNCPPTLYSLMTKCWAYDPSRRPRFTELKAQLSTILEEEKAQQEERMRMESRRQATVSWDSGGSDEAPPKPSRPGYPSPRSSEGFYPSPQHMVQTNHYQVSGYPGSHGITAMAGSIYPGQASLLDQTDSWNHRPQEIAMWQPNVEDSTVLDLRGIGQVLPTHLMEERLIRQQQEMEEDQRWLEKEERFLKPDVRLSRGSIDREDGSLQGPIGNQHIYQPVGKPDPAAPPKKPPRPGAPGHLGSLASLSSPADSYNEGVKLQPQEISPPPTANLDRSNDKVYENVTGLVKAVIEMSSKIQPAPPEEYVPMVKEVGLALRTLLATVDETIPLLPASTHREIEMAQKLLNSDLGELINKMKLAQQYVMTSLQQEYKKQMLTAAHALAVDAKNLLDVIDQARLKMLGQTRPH

[4] = tested on: Fibrinogen (Alexa647-labelled); experiment: Alexa647-fibrinogen binding to printed small molecules – biochemical, small-molecule microarray, 635/667 nm fluorescence, artefact control for SMM control-protein annotation, profiling panel (AID 1131); settings: fibrinogen-A647 binding fluorescence, higher = more signal;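 also: z-score merges 667 nm fluorescence with per-spot signal-to-noise over triplicate slides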
[5] = target: Follistatin (Homo sapiens) (UniProt P19883); experiment: FST protein binding to printed compounds – biochemical, small-molecule microarray, 635/667 nm fluorescence, primary screen (AID 1132); settings: 635 nm fluorescence, higher = more signal
Chain of Follistatin (Homo sapiens) (P19883 whole entry, looked up): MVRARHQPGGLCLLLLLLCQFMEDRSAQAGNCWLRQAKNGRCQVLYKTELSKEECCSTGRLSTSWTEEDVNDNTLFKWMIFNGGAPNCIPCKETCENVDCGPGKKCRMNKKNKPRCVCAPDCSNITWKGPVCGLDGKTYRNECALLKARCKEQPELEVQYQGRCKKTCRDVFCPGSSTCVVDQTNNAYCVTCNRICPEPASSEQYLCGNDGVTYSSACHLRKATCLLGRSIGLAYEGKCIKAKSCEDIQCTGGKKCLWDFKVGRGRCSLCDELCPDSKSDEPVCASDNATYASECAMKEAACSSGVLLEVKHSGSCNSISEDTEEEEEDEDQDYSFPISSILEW

[6] = target: Fibroblast growth factor 2 (Homo sapiens) (UniProt P09038); experiment: basic fibroblast growth factor binding to printed compounds – biochemical, small-molecule microarray, 635/667 nm fluorescence, primary screen (AID 1133); settings: FGF2, fluorescence 635/667, higher = more signal
Chain of Fibroblast growth factor 2 (Homo sapiens) (P09038 whole entry, looked up): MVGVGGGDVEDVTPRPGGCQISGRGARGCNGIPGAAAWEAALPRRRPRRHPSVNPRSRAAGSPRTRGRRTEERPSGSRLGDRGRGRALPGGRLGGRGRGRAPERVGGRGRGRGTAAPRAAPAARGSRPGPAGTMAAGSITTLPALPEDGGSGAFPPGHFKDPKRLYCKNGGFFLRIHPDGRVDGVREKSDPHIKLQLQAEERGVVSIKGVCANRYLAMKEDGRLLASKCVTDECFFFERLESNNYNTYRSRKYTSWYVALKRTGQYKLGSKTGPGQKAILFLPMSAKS

[7] = JC-1 mitochondrial potential readout, lung cancer cells – cell-based, A549, JC-1 fluorescence, basal, 24 h, 100 nL, profiling panel (AID 1138); settings: higher = more signal;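 also: A549 lung adenocarcinoma cells under basal conditions with no added stimulus; test concentration not given here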
[8] = tested on: Lefty1; experiment: Lefty1 protein binding to printed compounds – biochemical, small-molecule microarray, 635/667 nm fluorescence, primary screen (AID 1139); settings: fluorescence 635/667, higher = more signal
[9] = tested on: wheat germ agglutinin (Triticum aestivum), Alexa647-labelled; experiment: Alexa647-WGA lectin binding to printed small molecules – biochemical, small-molecule microarray, 635/667 nm fluorescence, artefact control for SMM control-protein annotation, profiling panel (AID 1140); settings: WGA-A647 binding, 635 nm fluorescence, higher = more signal;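 also: score merges 667 nm feature emission with signal to noise over triplicate slides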
[10] = target: Luciferin 4-monooxygenase (Photinus pyralis) (UniProt P08659); experiment: inhibition of purified Photinus pyralis luciferase – biochemical, luminescence, purified enzyme, 2006 set, primary screen (AID 1141); settings: purified firefly luciferase, SteadyGlo luminescence, 30 min; higher = more signal, called active from +8 up or from −8 down;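 also: cell-free assay with purified firefly luciferase at 100 ng per well in PBS; test concentration not given here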
Chain of Luciferin 4-monooxygenase (Photinus pyralis) (P08659 whole entry, looked up): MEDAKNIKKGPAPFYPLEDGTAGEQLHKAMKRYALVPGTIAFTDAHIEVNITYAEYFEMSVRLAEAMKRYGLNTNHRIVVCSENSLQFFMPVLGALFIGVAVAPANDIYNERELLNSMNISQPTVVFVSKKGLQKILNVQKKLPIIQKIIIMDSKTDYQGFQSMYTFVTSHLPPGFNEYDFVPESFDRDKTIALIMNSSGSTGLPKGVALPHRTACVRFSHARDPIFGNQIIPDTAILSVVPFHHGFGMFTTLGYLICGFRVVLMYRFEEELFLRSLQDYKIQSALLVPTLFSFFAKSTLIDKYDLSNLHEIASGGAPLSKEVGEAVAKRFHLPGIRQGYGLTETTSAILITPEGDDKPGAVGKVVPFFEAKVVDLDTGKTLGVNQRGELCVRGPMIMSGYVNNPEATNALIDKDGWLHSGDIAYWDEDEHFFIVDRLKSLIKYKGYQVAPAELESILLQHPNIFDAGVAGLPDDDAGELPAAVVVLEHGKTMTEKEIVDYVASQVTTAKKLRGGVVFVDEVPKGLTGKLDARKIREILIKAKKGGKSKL

[11] = tested on: Wnt5a (protein binding on small-molecule microarray); experiment: small molecules binding Wnt5a protein – biophysical, small-molecule microarray, 635/667 nm fluorescence, primary screen (AID 1142); settings: 635 nm fluorescence, higher = more signal;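 also: fluorescence read at 667 nm with signal to noise per printed feature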
[12] = ATP-based viability of Huh7 replicon cells – cell-based, CellTiter-Glo luminescence, basal, 48 h, cytotoxicity control for HCV replication inhibitor project, primary screen (AID 1143); settings: higher = more signal, called active from +8 up or from −8 down;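 also: Huh7 hepatoma cells carrying a hepatitis C replication reporter with no stimulus; test concentration not given here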
[13] = Pseudomonas biofilm growth suppression – PAO1 strain, BacTiter-Glo luminescence, LB-PBS, primary screen (AID 1144); settings: P. aeruginosa PAO1 biofilm, 12 h, higher = more signal
[14] = basal CRE-LacZ reporter activity in PC12 – cell-based, unstimulated, primary screen (AID 1145); settings: no forskolin, luminescence, 4.5 h, higher = more signal, called active from +8 up or from −8 down
[15] = forskolin-driven CRE-LacZ activity in PC12 – cell-based, CRE-LacZ reporter, forskolin-stimulated, primary screen (AID 1146); settings: luminescence, 4.5 h, higher = more signal, called active from +8 up or from −8 down;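 also: PC12 cells with 6xCRE LacZ reporter stimulated by forskolin 10 µM; beta-galactosidase reporter signal reflecting CREB driven transcription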
[16] = target: Streptavidin (Streptomyces avidinii) (UniProt P22629); experiment: compounds binding control protein streptavidin – biophysical, small-molecule microarray, 635/667 nm fluorescence, artefact control for SMM compound annotation, primary screen (AID 1147); settings: higher = more signal;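 also: signal reflects streptavidin binding to arrayed compounds as a control protein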
Chain of Streptavidin (Streptomyces avidinii) (P22629 whole entry, looked up): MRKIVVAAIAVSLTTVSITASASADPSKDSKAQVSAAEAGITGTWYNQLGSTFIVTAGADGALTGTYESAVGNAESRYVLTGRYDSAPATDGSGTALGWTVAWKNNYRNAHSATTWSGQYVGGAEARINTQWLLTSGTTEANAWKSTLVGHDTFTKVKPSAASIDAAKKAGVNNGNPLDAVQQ

[17] = probe aInhba binding on compound microarray – biochemical, small-molecule microarray, 635/667 nm fluorescence, primary screen (AID 1148); settings: higher = more signal;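 also: score merges 667nm spot fluorescence with signal-to-noise for antibody binding to printed compounds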
[18] = target: Torsin-1A (Homo sapiens) (UniProt O14656); experiment: TOR1A wild-type binding on microarray – cell lysate, small-molecule microarray, lysate, 635/667 nm, primary screen (AID 1149); settings: COS7 hTOR1A-WT lysate, 635 nm fluorescence, higher = more signal
Chain of Torsin-1A (Homo sapiens) (O14656 whole entry, looked up): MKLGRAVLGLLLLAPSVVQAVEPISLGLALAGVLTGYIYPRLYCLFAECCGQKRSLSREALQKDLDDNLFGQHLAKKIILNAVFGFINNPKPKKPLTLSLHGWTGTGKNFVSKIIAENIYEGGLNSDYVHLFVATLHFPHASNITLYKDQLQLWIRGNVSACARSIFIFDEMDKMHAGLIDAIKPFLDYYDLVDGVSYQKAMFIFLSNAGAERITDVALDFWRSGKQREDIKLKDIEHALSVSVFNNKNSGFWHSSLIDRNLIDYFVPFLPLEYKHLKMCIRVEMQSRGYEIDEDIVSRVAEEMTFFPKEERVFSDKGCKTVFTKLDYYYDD

[19] = target: Torsin-1A (Homo sapiens) (UniProt O14656); experiment: torsin A mutant lysate binding on microarrays – cell lysate, small-molecule microarray, COS7 lysate, 635/667 nm fluorescence, primary screen (AID 1150); settings: COS7 hTOR1A mutant lysate, 635 nm fluorescence, higher = more signal;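 also: score pools 667 nm emission and signal to noise measuring lysate protein binding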
[20] = tested on: Sonic hedgehog protein (Shh); experiment: Sonic hedgehog microarray binding compounds – biochemical, small-molecule microarray, 635/667 nm fluorescence, primary screen (AID 1151); settings: 635 nm fluorescence, higher = more signal;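 also: Shh protein binding to compounds spotted on small-molecule microarray slides; score combines spot fluorescence intensity with signal-to-noise across triplicate slides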

## C=CCC(OC(C)=O)[C@@H]1[C@@H](N(Cc2cc3ccccc3o2)C(=O)Cc2ccc(F)cc2)c2cc(OCCCO)ccc2N1C(=O)c1ccc2ccccc2c1 (stereo not given in full)
[1]
  composite z-score: -0.232
[2]
  composite z-score: -0.835
[3]
  composite z-score: -0.167
[4]
  composite z-score: -1.03
[5]
  composite z-score: 0.722
[6]
  composite z-score: -0.143
[7]
  z-score: 1.08
[8]
  composite z-score: 0.777
[9]
  composite z-score: 0.181
[10]
  z-score: -0.514 (inactive)
[11]
  composite z-score: 0.117
[12]
  z-score: -0.008 (inactive)
[13]
  z-score: 0.101 (inactive)
[14]
  z-score: 2.6 (inactive)
[15]
  z-score: 0.86 (inactive)
[16]
  composite z-score: 0.0943
[17]
  composite z-score: -0.176
[18]
  composite z-score: -0.312
[19]
  composite z-score: 0.237
[20]
  composite z-score: 0.697

## [N-]=[N+]=Nc1ccccc1[C@H]1OC(c2ccc(OCCCO)cc2)=N[C@@]1(Cc1ccccc1)C(=O)N1CCCCC1
[1]
  composite z-score: 1.55
[2]
  composite z-score: 1.2
[3]
  composite z-score: 0.724
[4]
  composite z-score: 0.963
[5]
  composite z-score: 1.45
[6]
  composite z-score: 1.67
[7]
  z-score: -1.43
[8]
  composite z-score: 0.0229
[9]
  composite z-score: 0.945
[10]
  z-score: -6.62 (inactive)
[11]
  composite z-score: 1.57
[12]
  z-score: -3.95 (inactive)
[13]
  z-score: -0.21 (inactive)
[14]
  z-score: 0.722 (inactive)
[15]
  z-score: -0.585 (inactive)
[16]
  composite z-score: 1.16
[17]
  composite z-score: 0.395
[18]
  composite z-score: 0.728
[19]
  composite z-score: 0.373
[20]
  composite z-score: 0.021

## COC(=O)C(CC#Cc1ccc2c(c1)[C@]1(C(=O)N2)[C@H](C(=O)N2CCN(c3ncccn3)CC2)[C@H]2C(=O)O[C@H](c3ccccc3)[C@H](c3ccccc3)N2[C@@H]1c1ccc(OCCO)cc1)C(=O)OC
[1]
  composite z-score: 2.65
[2]
  composite z-score: 1.25
[3]
  composite z-score: 0.179
[4]
  composite z-score: 0.982
[5]
  composite z-score: 1.38
[6]
  composite z-score: 1.63
[7]
  z-score: -1.35
[8]
  composite z-score: 1.31
[9]
  composite z-score: 1.03
[10]
  z-score: -1.22 (inactive)
[11]
  composite z-score: 0.545
[12]
  z-score: -1.02 (inactive)
[13]
  z-score: -0.99 (inactive)
[14]
  z-score: -0.671 (inactive)
[15]
  z-score: -0.772 (inactive)
[16]
  composite z-score: 0.736
[17]
  composite z-score: 0.109
[18]
  composite z-score: 0.393
[19]
  composite z-score: 0.798
[20]
  composite z-score: 2.23
